RORg inh – ROR gamma (mouse) transcription inhibition; Potency, µM (doses to about 53.6 µM), without a hit: top-dose activity change, negative = inhibition, hits mostly inhibitors; P51450; Drosophila S2 Gal4-RORgamma UAS-luciferase reporter, 20 h; 5.4% of 310,000 active; note: % is set by controls: 0 for no effect and ±100 for the full control effect; nearly all actives have a fitted effect of over 60% in size
Target sequence (P51450 whole entry, looked up, the tested form may be a part): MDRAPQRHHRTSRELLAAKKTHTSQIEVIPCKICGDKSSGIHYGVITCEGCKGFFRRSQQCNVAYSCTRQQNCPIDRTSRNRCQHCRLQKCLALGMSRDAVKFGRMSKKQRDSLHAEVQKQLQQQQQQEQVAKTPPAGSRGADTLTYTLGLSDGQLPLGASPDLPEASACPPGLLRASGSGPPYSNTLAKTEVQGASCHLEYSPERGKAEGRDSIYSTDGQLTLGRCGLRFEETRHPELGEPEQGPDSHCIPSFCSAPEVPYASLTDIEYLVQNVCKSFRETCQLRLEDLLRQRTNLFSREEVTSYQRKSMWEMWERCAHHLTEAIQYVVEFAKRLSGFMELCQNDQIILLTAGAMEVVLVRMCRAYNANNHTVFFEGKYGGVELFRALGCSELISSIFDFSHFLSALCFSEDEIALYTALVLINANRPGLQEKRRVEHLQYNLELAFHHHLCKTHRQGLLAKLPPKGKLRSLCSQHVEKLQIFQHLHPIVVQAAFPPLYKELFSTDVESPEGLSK
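Stably transfected Drosophila Schneider cells are the test system, with ROR gamma fused to Gal4 and luciferase under UAS control; luminescence is read after 20 hr of 700 uM copper sulfate induction at ambient temperature.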
ATXN viability – reduces viability in counter-screen for ATXN expression inhibitors; S2 cells (HEK-293 line with an ATXN2-luciferase reporter) viability, CellTiter-Fluor protease fluorescence, 24 h; Potency, µM (top dose mostly 56.7 µM), actives largely listed as cytotoxic; 0.49% of 400,000 active; AID 651635; note: nearly all actives have a fitted effect of over 40% in size
VP16 counter – inhibits Gal4-VP16 luciferase reporter, ROR gamma counter-screen; Drosophila S2 Gal4-VP16 UAS-luciferase, luminescence, 20 h; Potency, µM (series often up to 53.6 µM), inactives show at the top dose activity, negative = inhibition, hits mostly inhibitors; 3.5% of 310,000 active; AID 2546;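 note: Gal4-VP16 expression switched on by copper sulfate through the metallothionein promoter; % is set by controls: 0 for no effect and ±100 for the full control effect; nearly all actives have a fitted effect of over 50% in size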
HepG2 tox – HepG2 cytotoxicity, counter-screen for TGF-b inhibitors; HepG2 CAGA-GFP viability, ATP luminescence, 18 h; Potency, µM (series often up to 46.1 µM), for the others: top-dose activity change, negative = cytotoxicity, hits mostly cytotoxic; 0.76% of 410,000 active; AID 588856
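HepG2 CAGA-GFP cells (1000/well, DMEM with 1% FBS) received compound, then TGF-beta at 500 pg/mL final, and were incubated 18 hours at 37 degrees C. Viability was read by CellTiter-Glo luminescence. Media-only wells were set as complete cell-killing and DMSO as no toxicity.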
TGFb SMAD3 inh – TGF-b pathway inhibition. HepG2 CAGA-GFP TGF-b/SMAD3 reporter, GFP fluorescence, 18 h; TGF-beta stimulated, 500 pg/mL final. Potency, µM (series often up to 46.1 µM), inactives show top-dose activity, negative = inhibition, most hits filed as inhibitors. 1.2% of 410,000 active; note: % is set by controls: 0 for no effect and ±100 for the full control effect; nearly all actives have a fitted effect of over 65% in size
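Cell-based qHTS in HEPG2 carrying a CAGA-GFP Smad reporter; compounds added before 500 pg/mL final TGF-beta, 18 h incubation at 37 degrees C, GFP fluorescence quantified per cell by imaging cytometry.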
ATXN2 expr inh – inhibitors of ATXN2 expression. HEK-293 ATXN2-luciferase reporter, luminescence, 24 h. Potency, µM (series often up to 57 µM), for the others: at the highest dose activity change, negative = inhibition, hits mostly inhibitors. 0.72% of 360,000 active. AID 1745845; note: % is set by controls: 0 for no effect and ±100 for the full control effect; nearly all actives have a fitted effect of over 55% in size
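ATXN2-luciferase reporter cells (luciferase flanked by upstream and downstream ATXN2 gene portions) were treated 24 h at 37 °C with compounds at up to 57 uM. SteadyGlo luminescence gave expression; GF-AFC fluorescence gave viability.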
* = called active by the depositor; i = inactive; u = inconclusive; x = not tested or not shown; [ ] = dose if it differs, or a comment. An excerpt weighted towards active compounds, which were near 6.1% of everything screened. Calls come from the whole dose curve; as a rule, active = well fitted curve in the direction sought with a large enough effect; inconclusive = small, poorly fitted or top-dose-only effect, or another doubt; inactive = no such curve, though single readings can be large; an effect the other way counts as inactive or inconclusive. Potency is the fitted concentration of half-maximal effect.

SMILES	RORg inh	ATXN viability	VP16 counter	HepG2 tox	TGFb SMAD3 inh	ATXN2 expr inh
Cc1ccc(-c2nc(CS(=O)(=O)CC(=O)N3CCN(c4ccccc4)CC3)c(C)o2)cc1	x	x	x	-29%	11µM*	x
CCC(=O)NNc1nc2c(F)cc(F)cc2s1	-6%	u	-28%	-2%	-1%	-21%
CCC1Sc2ccc(S(=O)(=O)CCC(=O)Nc3ccc(OC(F)(F)F)cc3)cc2NC1=O (stereo not given)	-19%	u	u	10µM*	u	x
CCOC(=O)Cc1csc(NC(=S)NC(=O)c2ccccc2C)n1	11µM*	i	-28%	-26%	-14%	-15%
CCN1C(=S)N[C@@H](c2cccc(F)c2)C(C(=O)OC)=C1C	5µM*	i	11µM*	-14%	-5%	20%
FC(F)Oc1ccc(NC(=S)N2CCc3ccccc32)cc1	8.9µM*	i	-90%	5%	4%	-10%
CN(C)N=Nc1ccc(/C=C2\C=Cc3ccccc32)cc1	x	x	x	4%	-3%	x
Fc1ccccc1CNC(=S)Nc1cccc(C(F)(F)F)c1	7.1µM*	i	7.1µM*	-38%	u	-21%
COc1ccc(-c2nnc(NC(=O)C3=COCCO3)o2)cc1	3.5µM*	i	2.8µM*	-2%	4%	6%
CCc1c2c(nc3c(C(C)C)cccc13)-c1cccc(=O)n1C2	-4%	x	1%	x	x	x
S=c1[nH]nc(-c2ccco2)n1-c1ccccc1Cl	6.3µM*	i	18µM*	-26%	1%	21%
C[C@@]1(c2cc(-c3cncnc3)c(F)cc2F)CCSC(N)=N1	x	x	x	x	x	14%
Cc1ccc(NNC(N)=S)cc1Cl	u	i	5µM*	-11%	u	x
CC(C)NC(=S)N=Nc1c(O)[nH]c2ccc(C(C)C)cc12	5µM*	3.5µM*	4.5µM*	-14%	u	x
Cc1nc2nc(SCC(=O)c3ccc([N+](=O)[O-])cc3)[nH]c2cc1Br	2.5µM*	i	u	3%	2%	0%
O=C(c1nc2ncccn2n1)N1CCOc2ccc(C(O)C(c3ccccc3)c3ccccc3)cc2C1 (stereo not given)	x	i	x	x	x	x
Cc1ccccc1-c1ocnc1C(=O)Nc1ccccc1NC(=O)c1ccccn1	2.2µM*	u	7.1µM*	-77%	11µM*	-37%
CC1(C(=O)Nc2nccs2)Cc2ccccc2C(=O)O1 (stereo not given)	-25%	i	8%	8%	-1%	1%
Cc1ccc(C2=NN(C3=NN=C(N)Cc4ncnn43)C(O)(C(F)(F)F)C2)cc1 (stereo not given)	8.9µM*	i	u	-15%	-7%	x
OCCNC(=S)Nc1ccc(Cl)c(Cl)c1	5%	i	11%	16%	2%	-20%
CCOC(=O)C1=C(C)NC(=S)NC1/C=C/c1ccccc1 (stereo not given)	1.8µM*	i	2µM*	-19%	u	-9%
O=C(Cc1cccc2ccccc12)Nc1ccc(OC(F)F)c(Cl)c1	u	i	-9%	-31%	u	2%
COCCn1c(=O)c(-c2cccs2)nc2cnc(Oc3ccccc3)nc21	21%	x	0%	x	x	x
CNC(=S)N/N=C/c1cn(CCOc2ccccc2OC)c2ccccc12	0.89µM*	i	1µM*	-1%	-17%	25%
CC(C)N(C(=S)NCc1ccccc1)C(C)C	7.1µM*	i	11µM*	-21%	-8%	x
SMILES	RORg inh	ATXN viability	VP16 counter	HepG2 tox	TGFb SMAD3 inh	ATXN2 expr inh
O=c1oc2c(CN3CCOCC3)c(O)c(Cl)cc2c2c1CCCC2	11µM*	i	-4%	0%	29%	-9%
Cc1ccc(NC(=S)N(CCN2CCCCC2)Cc2ccco2)cc1Cl	14µM*	i	u	-22%	-9%	-12%
COc1ccc(NC(=O)CCc2c(C)nn(-c3ccc(N4CCCC4)nn3)c2C)cc1Cl	x	x	x	-31%	u	x
CC1CCN(C(c2ccccc2)c2nnnn2C(C)(C)C)CC1 (stereo not given)	u	i	3.2µM*	7%	23%	-1%
COc1ccc(-n2cnc(=S)[nH]c2=S)cc1	x	i	x	-51%	u	23%
COC(=O)c1c(-c2ccc(C)cc2)csc1NC(=S)NC(=O)c1cc(OC)cc(OC)c1	2.8µM*	i	8.9µM*	14%	0%	6%
C=CCc1ccccc1OCc1nc2ccccc2n1CC	x	i	x	-29%	u	-7%
CN(Cc1ccccc1)C(=O)C(=O)Nc1ccc2nc3n(c(=O)c2c1)CCCCC3	x	u	x	-3%	4%	-19%
COc1ccc(CN2CCC3(CC2)c2ccccc2[C@@H](NC(=O)c2ccco2)[C@@H]3OC)c(O)c1	x	i	x	x	x	x
Cc1cc(/C=N/n2c(COc3ccccc3C)nc3ccccc3c2=O)c(O)c([N+](=O)[O-])c1	14µM*	u	35µM*	0%	-15%	u
COc1ccc(C2C(=O)N(C3CCCCCC3)CC(=O)N2CCc2ccc(OC)c(OC)c2)cc1 (stereo not given)	x	x	x	-6%	1%	x
Cc1ccc(NC(=S)NCCO)c(C)c1	-43%	i	4%	12%	0%	-6%
COc1ccc(C(=O)N2CCN(c3nc4c(OC)cccc4s3)CC2)cc1OC	x	x	x	-27%	-17%	x
CSc1nnc(CCNC(=O)c2ccccc2C(F)(F)F)n1-c1ccc(F)cc1	x	i	x	x	x	x
COc1ccccc1NC(=O)CN1CCOCC1	-8%	i	-3%	7.9µM*	0%	-31%
CC(C)c1ccc(CN(Cc2ccco2)c2cnc(S(C)(=O)=O)nc2C(=O)Nc2ccc(F)cc2)cc1	x	i	x	-2%	u	14%
O=C(NC(=S)Nc1ccc(Cl)cc1)c1ccccc1	20µM*	i	u	-10%	-19%	-11%
COc1ccc(OCC(O)CNC(C)c2ccccc2)cc1 (stereo not given)	-17%	i	-2%	-30%	-7%	x
CC(C)(C)NNC(=S)Nc1cccc(F)c1	0.63µM*	u	3.5µM*	-56%	u	-2%
Cc1ccc(S(=O)(=O)NNC(=S)Nc2cccc(C)c2C)cc1	5µM*	i	u	-2%	-4%	4%
O=C(/C=C/c1ccccc1)Nc1cccc(C(=O)O)c1	4µM*	i	5.6µM*	-9%	-1%	x
CCCCc1c(-c2ccccc2OC)ncn1Cc1ccc(-c2ccccc2)cc1	x	x	x	x	x	25µM*
Cc1ccc(S(=O)(=O)CCC(=O)Nc2nnc(-c3ccc(F)cc3)o2)cc1	x	i	x	-30%	-11%	5%

From PubChem
